Data on 13 compounds can be found in PubChem BioAssay (NCI).

What all share (assay): NCI-60 one-dose screen, 48 h (100 = growth as untreated, 0 = no growth, -100 = all killed)
Conditions in all cases: 10 µM unless noted

Assay [1] deals with NCI-H226 lung.
In assay [2] the test system is NCI-H322M lung.
Assay [3] has as its system HOP-62 NSCLC.
For assay [4], the system named is NCI-H460 lung.
For assay [5], the system named is HOP-92 NSCLC.
Assay [6] deals with NCI-H522 lung.
Assay [7] deals with A549/ATCC NSCLC.
In assay [8] the test system is 786-0 renal.
The subject of assay [9] is COLO 205 colon.
In assay [10] the test system is DU-145 prostate.

This is part of a sample that, as a whole, favours compounds with a hit. Of some 83,000 tested, about 20% had one in any assay.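 In brief: 96-well plates, 48 h treatment, single concentration, percent growth endpoint.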 Values without a mark were called inactive. Active and inactive are the calls of the source. Rule for the calls: active = growth percent below 10; inactive = the rest.

For the compound `CC(C)NC(=O)c1cc(-c2ccc(NC(=O)Nc3ccc(N4CCOCC4)c(C(F)(F)F)c3)cc2)nc2cccnc12`, the growth was 80% in assay [1]; 91.2% in assay [2]; 43.9% in [3]; 55.2% in assay [4]; 72.3% in assay [5]; 87% in assay [6]. Besides, the growth in assay [7] was 62.4%; in assay [8] it was 17%; in assay [9], 99.7%; in assay [10], 78.9%.

`C=C1CC[C@H]2[C@@](C)(CCC3OC(c4ccc(OCc5cn(C6CC(OC(C)=O)C(OC(C)=O)C(COC(C)=O)O6)nn5)cc4)OC[C@]32C)[C@@H]1/C=C/C1=CCOC1=O` (stereo not given in full): the growth was 74.5% in assay [1]; 100% in assay [2]; 85.5% in [3]; 85.8% in [4]; 65.6% in assay [5]; 82.2% in [6]. For the same compound, the growth is 82.8% in assay [7], 95.1% in assay [8], 82.3% in assay [9] and 90% in [10].

For the compound `COc1cc(N=Cc2sc(Nc3nccs3)nc2O)cc(OC)c1OC`, the growth in assay [1] is 79.5%; in assay [2] it was 74%; in [3], 80.1%; in [4] it was 69.9%; in assay [5] it was 72.8%; in [6], 93.6%. Also, the growth in [7] was 95.6%; in [8] it was 96.6%; in [9] it was 99.6%; in assay [10], 93.3%.

In the case of `Cn1cc(-c2cc(N)n3nc(-c4cn(C)c5ccc(Cl)cc45)cc3n2)c2cc(Cl)ccc21`, the growth in [1] is 111%; in [2], 85.7%; in assay [3] it was 102%; in assay [4], 71.4%; in assay [5], 95.3%; in [6] it was 100%. Further, the growth in assay [7] is 87.9%; in assay [8] it was 99.4%; in assay [9], 119%; in [10], 71.4%.

Turning to `c1ccc(CNc2ncnc3ccc(-c4cnc5[nH]ncc5c4)cc23)cc1`, the growth in [1] is 55.7%; in assay [2], 59.3%; in assay [3], 60.7%; in assay [4], 65.7%; in [5], 57.9%; in assay [6] it was 60.9%. Besides, the growth in assay [7] is 37.5%; in [8], 61.8%; in assay [9] it was 94%; in assay [10], 49.6%.

As for `COc1ccc(-c2nn3c(-c4ccccc4F)nnc3s2)cc1`, the growth in assay [1] was 89.4%; in assay [2] it was 75%; in assay [3] it was 67.5%; in assay [4], 30%; in assay [5], 76.9%; in assay [6] it was 20.2%. The growth in assay [7] was 56.6%; in assay [8], 72.5%; in [9], 41.6%; in assay [10], 72.2%.

For `COC(=O)C1CCCN(S(=O)(=O)/N=C2\NC(=O)NC2=C(Cl)Cl)C1` (stereo not given), the growth in assay [1] is 105%; in assay [2] it was 103%; in assay [3], 118%; in [4], 108%; in assay [5], 110%; in assay [6], 87.7%. The growth was 106% in [7], 102% in assay [8], 112% in [9] and 112% in assay [10].

As to `N#Cc1nc(-c2ccccc2)oc1N1CCC(CO)C1` (stereo not given), the growth in [1] is 92.6%; in [2], 88.4%; in assay [3], 107%; in assay [4] it was 103%; in assay [5], 129%; in assay [6] it was 97.8%. Moreover, the growth in assay [7] is 95.2%; in [8], 101%; in assay [9] it was 116%; in assay [10], 104%.

`O=C1[C@H]2Cc3c([nH]c4ccccc34)[C@@H](c3ccc(Br)cc3)N2C(=O)CN1C1CCN(Cc2ccccc2)CC1`: the growth was 39.5% in assay [1]; 67% in assay [2]; 54% in assay [3]; 30% in assay [4]; 28.9% in assay [5]; -36.7% (active) in [6]. Besides, the growth in assay [7] was 20.7%; in assay [8], 41.1%; in assay [9], 12.7%; in assay [10], 38.8%.

`CCOC(=O)c1c(Nc2ccccc2)nn2c(-c3ccco3)c(C#N)cnc12`: the growth in assay [1] was 76.9%; in assay [2], 96.8%; in assay [3], 95.6%; in [4], 93.1%; in assay [5], 68%; in assay [6], 82.6%. For the same compound, the growth in assay [7] was 95.2%; in [8] it was 67.2%; in [9], 98.6%; in [10] it was 87.9%.

Turning to `Cc1sc2c(c1C)c(=O)nc1c(-c3nc(-c4ccc(F)cc4)no3)n[nH]n12`, the growth in [1] was 93.1%; in [2], 103%; in assay [3], 91.8%; in [4], 107%; in [5], 91.2%; in [6], 100%. The growth is 106% in assay [7], 99.4% in assay [8], 119% in [9] and 109% in assay [10].

Take `CCOC(=O)c1c(Nc2ccccc2)nn2c(N)c(C#N)c(-c3ccc(Cl)cc3)nc12`: the growth in [1] was 42.1%; in assay [2], 77.4%; in [3], 53.9%; in assay [4], 12.1%; in assay [5], 43.2%; in assay [6] it was 72.3%. Moreover, the growth in [7] was 46%; in assay [8] it was 38.7%; in assay [9] it was 69.4%; in assay [10] it was 62%.

Consider `Nc1ncc(-c2ccc3ncnc(N4CCc5cc(F)c(Cl)cc54)c3c2)cc1CO`, for which the growth was 18.9% in assay [1]; -2.33% (active) in assay [2]; 9.91% (active) in assay [3]; 6.98% (active) in [4]; -13.2% (active) in assay [5]; -18% (active) in assay [6]. Besides, the growth in [7] was 3.94% (active); in [8], 4.92% (active); in assay [9], -21.9% (active); in [10], 11.3%.
